# Bioassay records: PubChem, Broad Institute
# A selection: hits, their analogues and other compounds. The true share with any hit is near 3%.
# MITF act: activators of MITF-driven TRPM1 promoter reporter, primary screen, cell-based, SK-MEL-5, luciferase, single point; SK-MEL-5 TRPM1-promoter luciferase, 24 h; % of positive control, neutral wells = 0; activation, % at 12.5 µM; 300,000 tested, 0.75% active;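 active = mean activation of at least 80% with every replicate also reaching 80%; inconclusive = mean reaches 80% but some replicate falls short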;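 note: 0% = neutral control wells and 100% = parthenolide positive control wells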
# PfHsp90 yeast 2: growth inhibition of PfHsp90-expressing yeast, primary screen, antimalarial PfHsp90 inhibitor project, S. cerevisiae, BacTiter-Glo luminescence, single point, set 2; BacTiter-Glo ATP, 48 h; yeast lacking PDR1 and PDR3 efflux regulators; inhibition, % at 9.4 µM; 310,000 tested, 0.32% active;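 active = every replicate shows inhibition above about 80%, whatever the replicate mean, limit read from the data; inconclusive = mean inhibition reaches the set limit but some replicate falls short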;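 note: 0% = DMSO neutral controls and 100% = 20 µM radicicol positive controls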
# Glyco luc inh: increase of ERlucT glycosylation luciferase signal, primary screen, N-linked glycosylation inhibitor project, D54 ERlucT cells, luminescence, set 2; D54 ERlucT glycosylation luciferase reporter, 24 h; percent of 100 nM tunicamycin response; reporter increase, % at 12.5 µM; 360,000 tested, 0.23% active;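 active = mean luciferase reporter signal, scaled so untreated is 0 and the glycosylation-blocking control 100, at or above a set limit in every replicate; inconclusive = mean reaches the limit but not every replicate does; inactive = mean below the limit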;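 note: luciferase carries N-glycosylation sites so blocking glycosylation raises the light; 0% = median of neutral control wells and 100% = median of 100 nM tunicamycin wells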
# Vif inh: HIV Vif self-association inhibitors, primary screen, imaging, HEK293T, single point; HEK293T cells, Vif self-association by quenched fluorescence, 24 h; inhibition, % at 7.49 µM; 340,000 tested, 0.35% active; in the data active = inhibition above about 50%, passing the limit was not always enough; inconclusive = no clear call, values can overlap the other calls; inactive = below about 31%
# Wnt bcat act: Wnt/beta-catenin pathway activators, primary screen, cell-based, plate reader, single point; 300,000 tested, 1.2% active; Wnt/beta-catenin reporter cell assay, activator; AID 743398, 2014; activation, % at 9.35 µM; in the data active = activation above about 30%, passing the limit was not always enough; inconclusive = no clear call, values can overlap the other calls;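 note: 0% = neutral control wells and 100% = positive control wells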
# esBAF inh: Bmi1 luciferase reporter increase in mESCs, primary screen, esBAF inhibitor project, mouse ES cells, Bmi1 luciferase knock-in, single point; 24 h; 100% = twice the neutral-well signal; 350,000 tested, 2% active; reporter increase, % at 12.5 µM; AID 602393, 2012; in the data active = activation above about 40%; inconclusive = no clear call, values can overlap the other calls;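 note: 0% = median of the plate's neutral control wells and 100% = double that signal; a rise in the Bmi1 reporter signal indicates esBAF inhibition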
# An asterisk follows results filed as active; ? = inconclusive; nt = no result shown; ! = not active in a repeat.
SMILES,MITF act,PfHsp90 yeast 2,Glyco luc inh,Vif inh,Wnt bcat act,esBAF inh
Cc1noc(C)c1S(=O)(=O)N(C)C[C@H]1OCCCC[C@H](C)Oc2ccc(NC(=O)CCC(F)(F)F)cc2C(=O)N([C@@H](C)CO)C[C@H]1C,nt,nt,nt,nt,nt,-5
O=C(Nc1nc2c(s1)CCCC2)c1cc(-c2ccncc2)nc2ccccc12,9,-1,-7,3,18,nt
CCCCCCCCCCOC(=O)Cn1c(COc2ccc(OC)cc2)[n+](C)c2ccccc21,-85,108*!,19,-7,nt,-46
CC(C)(C)c1ccc(C(=O)N2CCC2(C)C(=O)NCC(F)(F)F)cc1 (stereo not drawn),nt,nt,1,8,-1,-11
CCC(C)NCCOc1ccccc1C (stereo not drawn),-6,-14,-1,1,-2,-1
COc1cc(C(=O)NC2CC3CCCC(C2)N3Cc2ccccc2)cc(OC)c1OC (stereo not drawn),4,-28,-2,2,-2,2
Cc1cccc(OCCNc2ncccc2[N+](=O)[O-])c1,nt,nt,0,1,3,74*
COc1ccc2nc(NC(=O)CCc3ccc(OC)c(OC)c3)sc2c1,19,-10,-1,-3,-2,nt
COc1ccc(Cl)cc1C(=O)NNC(=O)C1COc2ccccc2O1 (stereo not drawn),-10,-9,2,-7,0,-8
COc1ccc(C2CC(c3ccccc3OC(C)=O)=NN2C(=O)/C=C/c2ccccc2)cc1 (stereo not drawn),0,-1,0,8,nt,nt
C=CCSc1n[nH]c(-c2ccc(OCCC)cc2)n1,92*,nt,0,-8,21,74*
Cc1cc(C)c2nc(N3CCN(C(=O)c4ccco4)CC3)sc2c1,91*,-17,1,-1,-21,54*
CCn1c(SCC(=O)NC2CCCCC2)nnc1C(C)NC(=O)c1ccccc1F (stereo not drawn),-2,24,-1,12,2,7
Cc1nnc(SCc2c(Cl)cccc2Cl)s1,48,50,-3,-7,0,55*
CC(C)(C)SCCNC(=O)COc1ccccc1,24,8,1,-2,nt,16
CSc1nnc(-c2cccs2)n1C,3,-1,3,-12,-1,-5
CC(CCC(C)C(C)(C)C)[C@@H]1CC[C@H]2C3C[C@H](OS(O)(=S)=S)[C@H]4C[C@H](OS(O)(=S)=S)[C@@H](OS(O)(=S)=S)C[C@]4(C)[C@H]3CC[C@]12C (stereo partly drawn) (tested in a mixture with another compound),27,109*,5,2,nt,0
C=CCc1ccc(OCCn2cccc2C=O)c(OC)c1,93*,-4,0,6,nt,nt
COc1ccc(-c2nn(-c3ccccc3)cc2N)cc1,50,-25,0,2,59*,nt
O=C(Nc1ccc(F)cc1)c1cc2ccccc2o1,45,-5,-4,-2,16,47*
COc1ccc(/C=N/NC(=O)c2ccccc2O)cc1Cn1cc([N+](=O)[O-])cn1,-8,5,1,1,2,nt
CCOc1ccc(N2CC(C(=O)Nc3ccc(S(=O)(=O)Nc4ncccn4)cc3)CC2=O)cc1 (stereo not drawn),1,17,3,-11,2,-6
COC(=O)c1ccc2[nH]c(C)cc(=O)c2c1,-6,-14,1,-4,0,3
Cc1nnc(NC(=O)CCCN2C(=O)c3ccccc3C2=O)s1,-7,12,1,11,-1,-1
COc1cccc(CNc2cccc(C(F)(F)F)c2)c1O,-3,3,-1,1,0,-6
SMILES,MITF act,PfHsp90 yeast 2,Glyco luc inh,Vif inh,Wnt bcat act,esBAF inh
Cc1cc(NC(=O)CC2CCCC2)ccc1Br,63,-3,0,-2,13,65*
CO[C@@H]1CN(C)C(=O)c2cc(NC(=O)C3CC3)ccc2OC[C@H](C)N(C(=O)c2ccccn2)C[C@@H]1C,nt,nt,nt,nt,nt,-6
C=CCSC1=NNC(c2ccc(C(C)(C)C)cc2)=NN1,66,-11,9,18,12,63*
Cc1ccc2cc(CCNC(=O)c3cccs3)c(=O)[nH]c2c1C,nt,-18,-4,-9,19,59*
CCOc1ccc2c(ccc(/C=C/c3cc(C)c4cccnc4c3O)[n+]2C)c1,-76,115*,-13,-14,nt,nt
CCCC(=O)Nc1cccc(NC(=O)c2ccc3c(c2)OCCO3)c1,42,2,-2,1,7,43*
